Sampled rows, rich in hits. Any-hit rate of the full collection: about 4.3%.
SMARCA2 act: SMARCA2 (BRM) function activators, primary screen, cell-based, luminescence, high throughput; MG213 cells, MMTV-luciferase reporter, dexamethasone, overnight; activation, % at 9.1 µM; 370,000 tested, 1% active; AID 652017, 2013; in the data active = activation above about 7.8%;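 also: 0% = vehicle wells and 100% = reference activator wells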
FGF22 binding: binders of human FGF22 protein, primary screen, FGF22 synaptogenesis inhibitor project, biophysical, thermal shift, single point | Fibroblast growth factor 22 (Homo sapiens), Q9HCT0 | recombinant FGF22 thermal shift, SYPRO orange fluorescence; percent of sucrose octasulfate shift, DMSO zero | activity (Tm shift, normalised), % at 9.99 µM | 340,000 tested, 1.5% active | AID 651658, 2012;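 active = mean Tm shift, scaled 0 neutral to 100 positive control, at about 1.3% or above, every replicate too, limit read from the data; inconclusive = no clear call, values can overlap the other calls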
Target sequence (Q9HCT0 whole entry, looked up): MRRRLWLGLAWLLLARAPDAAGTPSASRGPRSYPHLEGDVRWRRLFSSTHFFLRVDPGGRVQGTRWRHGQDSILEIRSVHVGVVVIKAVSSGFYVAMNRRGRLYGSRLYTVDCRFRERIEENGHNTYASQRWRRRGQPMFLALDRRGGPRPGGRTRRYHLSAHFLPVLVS
esBAF inh: Bmi1 luciferase reporter increase in mESCs, primary screen, esBAF inhibitor project, mouse ES cells, Bmi1 luciferase knock-in, single point; reporter increase, % at 12.5 µM; AID 602393, 2012; 350,000 tested, 2% active; 24 h; 100% = twice the neutral-well signal; in the data active = activation above about 40%; inconclusive = no clear call, values can overlap the other calls;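 also: 0% = median of the plate's neutral control wells and 100% = double that signal; a rise in the Bmi1 reporter signal indicates esBAF inhibition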
Wnt bcat act: Wnt/beta-catenin pathway activators, primary screen, cell-based, plate reader, single point; Wnt/beta-catenin reporter cell assay, activator; activation, % at 9.35 µM; 300,000 tested, 1.2% active; in the data active = activation above about 30%, passing the limit was not always enough; inconclusive = no clear call, values can overlap the other calls;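 also: 0% = neutral control wells and 100% = positive control wells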
AF4-AF9 inh: inhibitors of AF4 peptide binding to AF9, primary screen, biochemical, AlphaScreen, biotin-AF4 peptide, FLAG-AF9, single point; Protein AF-9 (Homo sapiens), P42568; inhibition, % at 10 µM; AID 651704, 2012; 350,000 tested, 0.47% active;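 active = every replicate reaching a set inhibition limit, whatever the replicate mean, cut at about 25% in these data; inconclusive = mean inhibition reaches that limit but some replicates miss it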;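 also: 0% = plate neutral control median and 100% = total signal loss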
MITF act: activators of MITF-driven TRPM1 promoter reporter, primary screen, cell-based, SK-MEL-5, luciferase, single point. SK-MEL-5 TRPM1-promoter luciferase, 24 h; % of positive control, neutral wells = 0. activation, % at 12.5 µM. 300,000 tested, 0.75% active;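 active = mean activation of at least 80% with every replicate also reaching 80%; inconclusive = mean reaches 80% but some replicate falls short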;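 also: 0% = neutral control wells and 100% = parthenolide positive control wells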
* hit, by the source's call; ? = inconclusive; / = no result shown.

SMILES	SMARCA2 act	FGF22 binding	esBAF inh	Wnt bcat act	AF4-AF9 inh	MITF act
O=[N+]([O-])c1cccc(-c2nnc(-c3ccccc3F)o2)c1	7	0	40	49*	-2	/
CC(=O)N(C)C[C@H]1Oc2ncc(-c3cccc(F)c3)cc2C(=O)N([C@@H](C)CO)C[C@@H]1C	/	0	4	/	-3	/
Nc1cc(=O)[nH]n1C1CCCCC1	3	43*	-10	-1	-2	-4
CC1=CC(C)(C)N(C(=O)CN2C(=O)CCC2=O)c2ccccc21	-4	43*	/	-2	-10	/
COc1ccc(NC(=O)Nc2ccc3c(c2)C(=O)N([C@H](C)CO)C[C@H](C)[C@H](CN(C)C(=O)Nc2ccccc2)O3)cc1	/	-1	1	/	-1	/
CCn1ccnc1CN1CCC(CO)(CCOc2ccccc2)CC1	0	/	-6	-3	4	0
O=C(C[C@@H]1CC[C@@H]2[C@H](COC[C@H](O)CN2C(=O)Nc2ccc(F)cc2)O1)NCC1CC1	/	0	3	/	2	/
O=C(C1CC1)N1CC[C@@H]2[C@@H](CO)Nc3ccc(Br)cc3[C@@H]21	/	0	2	/	-1	/
CCc1cc(C(=O)COc2ccc(F)cc2)c(O)cc1O	6	0	/	42*	-1	44
Cc1ccc(C)c(OCc2cc(C(=O)N3CC[C@H](O)C3)no2)c1	8	0	47*	37*	-1	132*
O=S(=O)(Nc1cccc(-c2ccc(N3CCCCCC3)nn2)c1)c1cccc(F)c1	6	0	66*	29	-1	98*
Fc1cccc(Cn2ccc(-c3ccc4c(c3)OCO4)n2)c1	4	/	64*	/	/	/
Cc1ccc2c(C)c(C(=O)N3CCN(Cc4ccccn4)CC3)oc2c1C	1	0	/	1	0	6
S=C(Nc1ccc(Cl)cc1Cl)NC1CCCCC1	5	/	84*	/	/	107*
COc1ccc2c3c([nH]c2c1)[C@H](CO)N(C(C)=O)CC31CN(Cc2cc(-c3ccccc3)on2)C1	/	0	/	/	26*	/
COc1ccc(CC(=O)Nc2cccc3c2CCCC3)cc1	4	0	-3	-1	1	/
S=C(c1ccc(-c2ccc(Br)cc2)o1)N1CCOCC1	0	0	/	53*	4	/
COc1cc(C)ccc1OCCCOc1ccccc1Br	6	/	52*	10	/	60
O=C(Nc1nc2ccc(Br)cc2s1)c1ccco1	4	0	13	5	3	44
CC1=C(C(=O)Nc2ccccc2)C(c2ccco2)NC(=O)N1 (stereo not drawn)	-1	/	3	2	/	4
COCCn1c(C)cc(C(=O)CSc2nc3ccccc3c(=O)n2Cc2ccco2)c1C	4	0	97*	55*	0	43
CCOCCCN1CN(Cc2ccco2)CNC1=S	0	43*	/	-1	-3	-2
N#Cc1nc(-c2ccc(F)cc2)oc1NCc1ccco1	4	0	28	6	1	16
CC(Oc1ccccc1)c1ccnc2nc(N3CCOCC3)nn12 (stereo not drawn)	-2	43*	1	3	-2	5
CCC(CO)Nc1ccn2nc(-c3cccc(Cl)c3)cc2n1 (stereo not drawn)	2	0	72*	4	-1	/
SMILES	SMARCA2 act	FGF22 binding	esBAF inh	Wnt bcat act	AF4-AF9 inh	MITF act
CN1CCN(C(=O)C[C@H]2CC[C@@H]3[C@@H](COc4ccc(NC(=O)C5CC5)cc4C(=O)N3C)O2)CC1	/	0	2	/	-1	/
COc1ccc(C(=O)c2sc(Nc3ccc(NC(C)=O)cc3)nc2C)cc1	-6	0	9	-4	-17	/
C[C@@H]1CN([C@@H](C)CO)C(=O)c2cc(-c3ccccc3F)cnc2O[C@@H]1CN(C)Cc1ccc(F)cc1	/	0	2	/	-6	/
CCN1CCN(C(c2ccc(C(F)(F)F)cc2)c2ccc3cccnc3c2O)CC1 (stereo not drawn)	-1	0	1	3	85*	-52
C[C@@H]1CN([C@@H](C)CO)C(=O)c2cc(C#CCN(C)C)cnc2O[C@H]1CN(C)C(=O)c1ccc2c(c1)OCO2	/	0	-1	/	0	/
CCCNC(=O)N1CC2(CCN(Cc3ccncc3)CC2)c2c(n(C)c3cc(OC)ccc23)[C@H]1CO	/	0	/	/	5	/
Cc1cccc(Nc2nc(-c3ccncc3)cs2)c1	1	1	/	9	6	50
Nc1ccc2nn(-c3ccccc3)nc2c1	-2	/	57*	12	0	1
Cc1cc(=O)[nH]c(/N=C(\N)Nc2ccc3c(c2)OCCO3)n1	5	44*	-3	-1	-2	5
Cc1ccccc1C(=O)N/N=C1\SCC(=O)N1Cc1ccco1	-4	44*	/	-8	-1	-2
CCc1cc2c(=O)c(-c3ccc4c(c3)OCCO4)coc2cc1OC(=O)c1ccco1	7	/	-6	67*	/	/
CCCC(=O)Nc1nc2ccc3nc(C)sc3c2s1	3	/	41*	/	/	36
O=S(=O)(c1ccc(F)cc1)N1CCCCN2[C@@H](CO)[C@@H](c3ccc(C#CC4CCCC4)cc3)[C@@H]2C1	/	0	/	/	2	/
Nc1nnc(-c2cc3ccccc3oc2=O)s1	7.9*	/	26	1	/	/
CSc1ccccc1OCc1cc(C(=O)NCCc2ccco2)no1	3	0	65*	6	-1	53
CC(=O)N1CC2(C1)[C@H](c1ccc(-c3ccc(F)cc3)cc1)[C@@H](CO)N2C(C)=O	/	0	/	/	-1	/
O=C(N/N=C/c1ccncc1)c1ccc(NC(=O)c2ccc(Cl)cc2)cc1	-1	0	/	21	3	-5
Clc1ccc(-c2cnn3c(-c4ccncc4)ccnc23)cc1	3	44*	/	64*	-6	15
Cc1ccc(S(=O)(=O)Nc2cccc3c2O[C@@H](CN(C)Cc2ccc4c(c2)OCO4)[C@H](C)CN([C@@H](C)CO)C3=O)cc1	/	0	-5	/	-3	/
CCN(C[C@H]1N[C@@](C)(C(=O)OC)[C@H]2C(=O)N(C)C(=O)[C@@H]12)C(C)=O	-3	43*	-2	-1	-13	-1
COCc1cc(C)nc2sc(C(=O)Nc3nccs3)c(N)c12	0	0	56*	6	-15	/
CC1CCC(NC(=O)c2nn(C)c(=O)c3ccccc23)CC1 (stereo not drawn)	-3	0	3	0	-4	/
Cc1ccc2c(C)c(C(=O)N(C)C(C)c3ccncn3)oc2c1C (stereo not drawn)	-1	0	51*	5	0	8
